Data reported in the supplement of paper PMC12669032.

Key:
Assay in all cases: growth AUC relative to DMSO control (median of replicates) (fraction); higher = more growth (less inhibition), active = hit call of the paper
Conditions in all cases: 20 µM; 24 h;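 active = AUC reduced over 20% with Padj below 0.05 in at least 2 of 3 replicates; inactive = otherwise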
Akkermansia muciniphila = test system: Akkermansia muciniphila
In short: (§1)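 For each compound at 20 µM (1% DMSO), gut bacterial monocultures seeded at OD600 0.05 grew anaerobically in mGAM at 37 °C in round-bottom 96-well plates. Hourly OD600 readings over 24 h gave growth curves whose minimum OD was set to 0. Area under these curves was normalised to the plate median of solvent-only wells, or to row and column medians on the industrial chemical plate. Values are medians of three biological replicates grown on separate days.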

Bacteroides caccae = test system: Bacteroides caccae
In short: as §1

Bacteroides clarus = test system: Bacteroides clarus
In short: as §1

Bacteroides dorei = test system: Bacteroides dorei
In short: as §1

Bacteroides stercoris = test system: Bacteroides stercoris
In short: as §1

[1] = test system: Bacteroides thetaiotaomicron
In short: as §1

Bacteroides uniformis = test system: Bacteroides uniformis
In short: as §1

[2] = test system: Bifidobacterium longum subsp. longum
In short: as §1

Clostridium difficile = test system: Clostridium difficile
In short: as §1

Collinsella aerofaciens = test system: Collinsella aerofaciens
In short: as §1

Measured: growth AUC

CNC(=O)Oc1cc(C)c(SC)c(C)c1
inactive: Akkermansia muciniphila 1.07 | Bacteroides caccae 0.934 | Bacteroides clarus 1 | Bacteroides dorei 0.971 | Bacteroides stercoris 0.912 | [1] 1.01 | Bacteroides uniformis 0.989 | [2] 1.34 | Clostridium difficile 1.01 | Collinsella aerofaciens 0.934

O=S(=O)(c1ccc(O)cc1)c1ccc(O)cc1
inactive: Akkermansia muciniphila 0.921 | Bacteroides caccae 0.97 | Bacteroides clarus 1 | Bacteroides dorei 1.01 | Bacteroides stercoris 0.977 | [1] 0.996 | Bacteroides uniformis 0.987 | [2] 0.949 | Clostridium difficile 0.997 | Collinsella aerofaciens 0.976

N#CC(CCc1ccc(Cl)cc1)(Cn1cncn1)c1ccccc1 (stereo not given)
inactive: Akkermansia muciniphila 1.02 | Bacteroides caccae 0.967 | Bacteroides clarus 0.961 | Bacteroides dorei 0.952 | Bacteroides stercoris 0.941 | [1] 0.94 | Bacteroides uniformis 0.873 | [2] 0.978 | Clostridium difficile 0.957 | Collinsella aerofaciens 0.968

CC(C)C1(C)N=C(c2ncccc2C(=O)O)NC1=O (stereo not given)
inactive: Akkermansia muciniphila 0.976 | Bacteroides caccae 0.918 | Bacteroides clarus 1.01 | Bacteroides dorei 0.761 | Bacteroides stercoris 1.17 | [1] 0.974 | Bacteroides uniformis 1.02 | [2] 1 | Clostridium difficile 0.991 | Collinsella aerofaciens 0.978

COCCOC(=O)C(C#N)(C(=O)c1ccccc1C(F)(F)F)c1ccc(C(C)(C)C)cc1 (stereo not given)
inactive: Akkermansia muciniphila 1.07 | Bacteroides caccae 0.937 | Bacteroides clarus 0.965 | Bacteroides dorei 0.927 | Bacteroides stercoris 0.941 | [1] 1.01 | Bacteroides uniformis 0.942 | [2] 1.01 | Clostridium difficile 0.943 | Collinsella aerofaciens 0.885

O=C(O)C(F)(F)C(F)(F)C(F)(F)C(F)(F)C(F)(F)C(F)(F)F
inactive: Akkermansia muciniphila 0.965 | Bacteroides caccae 1.03 | Bacteroides clarus 1 | Bacteroides dorei 1.01 | Bacteroides stercoris 1 | [1] 1 | Bacteroides uniformis 1.02 | [2] 1.04 | Clostridium difficile 1 | Collinsella aerofaciens 1.02

CCN(C(=O)n1nnn(-c2ccccc2Cl)c1=O)C1CCCCC1
active: Bacteroides clarus 0.508 | Bacteroides dorei 0.513 | Bacteroides stercoris 0.118 | [1] 0.107 | Bacteroides uniformis 0.0622
inactive: Akkermansia muciniphila 0.87 | Bacteroides caccae 0.84 | [2] 0.988 | Clostridium difficile 0.992 | Collinsella aerofaciens 0.925

CCC(C)n1c(=O)[nH]c(C)c(Br)c1=O (stereo not given)
inactive: Akkermansia muciniphila 1.12 | Bacteroides caccae 0.833 | Bacteroides clarus 0.99 | Bacteroides dorei 0.952 | Bacteroides stercoris 1.13 | [1] 0.911 | [2] 1.02 | Clostridium difficile 0.945 | Collinsella aerofaciens 0.96
active: Bacteroides uniformis 0.775

Cc1[nH]c(=O)n(C(C)(C)C)c(=O)c1Cl
inactive: Akkermansia muciniphila 1.07 | Bacteroides caccae 1 | Bacteroides clarus 0.993 | Bacteroides dorei 0.96 | Bacteroides stercoris 0.979 | [1] 1 | Bacteroides uniformis 0.981 | [2] 0.978 | Clostridium difficile 0.997 | Collinsella aerofaciens 0.924

CCOCN(C(=O)CCl)c1c(C)cccc1CC
inactive: Akkermansia muciniphila 0.969 | Bacteroides caccae 1.01 | Bacteroides clarus 0.995 | Bacteroides dorei 1.04 | Bacteroides stercoris 1 | [1] 0.967 | Bacteroides uniformis 0.968 | [2] 0.986 | Clostridium difficile 0.983 | Collinsella aerofaciens 1.03

ClC1=C(Cl)[C@]2(Cl)[C@@H]3[C@H]4C[C@H]([C@@H]5O[C@H]45)[C@@H]3[C@@]1(Cl)C2(Cl)Cl
active: Bacteroides uniformis 0.709
inactive: Akkermansia muciniphila 0.861 | Bacteroides caccae 0.979 | Bacteroides clarus 0.864 | Bacteroides dorei 0.958 | Bacteroides stercoris 0.773 | [1] 0.925 | [2] 0.962 | Clostridium difficile 1 | Collinsella aerofaciens 0.936

CCOP(=S)(OCC)SCSC(C)(C)C
inactive: Akkermansia muciniphila 1.04 | Bacteroides caccae 0.964 | Bacteroides clarus 1.01 | Bacteroides dorei 0.963 | Bacteroides stercoris 0.988 | [1] 0.998 | Bacteroides uniformis 1.02 | [2] 1.13 | Clostridium difficile 0.888 | Collinsella aerofaciens 0.96

CSC1=N[C@@](C)(c2ccccc2)C(=O)N1Nc1ccccc1
inactive: Akkermansia muciniphila 1.05 | Bacteroides caccae 0.978 | Bacteroides clarus 0.967 | Bacteroides dorei 0.985 | Bacteroides stercoris 1.26 | [1] 0.961 | Bacteroides uniformis 0.986 | [2] 1.04 | Clostridium difficile 0.997 | Collinsella aerofaciens 0.99

O=S(=O)(c1ccc(Cl)cc1)c1cc(Cl)c(Cl)cc1Cl
inactive: Akkermansia muciniphila 1.07 | Bacteroides caccae 0.921 | Bacteroides clarus 0.935 | Bacteroides dorei 0.91 | Bacteroides stercoris 0.931 | [1] 0.952 | Bacteroides uniformis 0.903 | [2] 1.04 | Clostridium difficile 0.963 | Collinsella aerofaciens 0.945

COC(=O)C(C)(Cl)Cl
inactive: Akkermansia muciniphila 0.86 | Bacteroides caccae 0.984 | Bacteroides clarus 1.01 | Bacteroides dorei 1.02 | Bacteroides stercoris 1 | [1] 1.04 | Bacteroides uniformis 0.968 | [2] 1.02 | Clostridium difficile 1.01 | Collinsella aerofaciens 1.01

O=C(O)CCCOc1ccc(Cl)cc1Cl
inactive: Akkermansia muciniphila 0.929 | Bacteroides caccae 1.04 | Bacteroides clarus 0.978 | Bacteroides dorei 1.02 | Bacteroides stercoris 0.922 | [1] 1.02 | Bacteroides uniformis 1.07 | [2] 1.06 | Clostridium difficile 1.01 | Collinsella aerofaciens 0.984

CC(Oc1ccc(Oc2nc3ccc(Cl)cc3o2)cc1)C(=O)O (racemic)
inactive: Akkermansia muciniphila 0.992 | Bacteroides caccae 1.05 | Bacteroides clarus 0.995 | Bacteroides dorei 0.996 | Bacteroides stercoris 1.25 | [1] 0.996 | Bacteroides uniformis 0.962 | [2] 1.03 | Clostridium difficile 0.987 | Collinsella aerofaciens 1.03

CNC(=O)N(C)c1nc2ccccc2s1
inactive: Akkermansia muciniphila 0.902 | Bacteroides caccae 1.02 | Bacteroides clarus 0.991 | Bacteroides dorei 1 | Bacteroides stercoris 0.998 | [1] 0.999 | Bacteroides uniformis 0.991 | [2] 0.936 | Clostridium difficile 0.978 | Collinsella aerofaciens 0.995

N#Cc1nn(-c2c(Cl)cc(C(F)(F)F)cc2Cl)c(N)c1SC(F)(F)F
inactive: Akkermansia muciniphila 1.01 | Bacteroides caccae 0.941 | Bacteroides clarus 0.858 | Bacteroides dorei 0.899 | Bacteroides stercoris 1.14 | [1] 0.953 | Bacteroides uniformis 0.928 | [2] 1.09 | Clostridium difficile 0.909 | Collinsella aerofaciens 0.942

Clc1ccc(C2(Cn3cncn3)OCCO2)c(Cl)c1
inactive: Akkermansia muciniphila 1.03 | Bacteroides caccae 0.932 | Bacteroides clarus 0.984 | Bacteroides dorei 0.934 | Bacteroides stercoris 0.815 | [1] 0.916 | Bacteroides uniformis 0.985 | [2] 1.01 | Clostridium difficile 0.956 | Collinsella aerofaciens 0.913

CCN(CC)C(=S)[S-].O.O.O.[Na+]
inactive: Akkermansia muciniphila 0.862 | Bacteroides caccae 0.981 | Bacteroides clarus 1.01 | Bacteroides dorei 0.978 | Bacteroides stercoris 1.08 | [1] 0.848 | Bacteroides uniformis 1.01 | [2] 0.961 | Clostridium difficile 1.04 | Collinsella aerofaciens 0.925

CSc1nc(N=[N+]=[N-])nc(NC(C)C)n1
inactive: Akkermansia muciniphila 0.963 | Bacteroides caccae 1.04 | Bacteroides clarus 0.993 | Bacteroides dorei 1.04 | Bacteroides stercoris 0.975 | [1] 1.02 | Bacteroides uniformis 1.07 | [2] 0.849 | Clostridium difficile 1.02 | Collinsella aerofaciens 0.998

COC(C)(C)CCCC(C)C/C=C/C(C)=C/C(=O)OC(C)C (stereo not given)
inactive: Akkermansia muciniphila 0.867 | Bacteroides caccae 1 | Bacteroides clarus 0.989 | Bacteroides dorei 0.996 | Bacteroides stercoris 1.03 | [1] 0.981 | Bacteroides uniformis 0.963 | [2] 0.987 | Clostridium difficile 1.02 | Collinsella aerofaciens 1.04

c1cc2c3c(cccc3c1)CC2
inactive: Akkermansia muciniphila 0.966 | Bacteroides caccae 1 | Bacteroides clarus 1 | Bacteroides dorei 1.01 | Bacteroides stercoris 0.991 | [1] 0.999 | Bacteroides uniformis 0.994 | [2] 0.961 | Clostridium difficile 0.993 | Collinsella aerofaciens 0.995

CCOP(=S)(OCC)Oc1ccc(Cl)cc1Cl
inactive: Akkermansia muciniphila 0.962 | Bacteroides caccae 1.03 | Bacteroides clarus 0.963 | Bacteroides dorei 1.02 | Bacteroides stercoris 1.04 | [1] 0.979 | Bacteroides uniformis 0.987 | [2] 1.04 | Clostridium difficile 1.02 | Collinsella aerofaciens 1.04

O=[N+]([O-])c1c(Cl)c(Cl)c(Cl)c(Cl)c1Cl
inactive: Akkermansia muciniphila 0.814 | Bacteroides caccae 0.777 | Bacteroides clarus 0.816 | Bacteroides dorei 0.972 | Bacteroides stercoris 0.986 | [1] 0.915 | Bacteroides uniformis 0.917 | [2] 0.808 | Clostridium difficile 1.01 | Collinsella aerofaciens 1.04

CCC(C)c1cc([N+](=O)[O-])cc([N+](=O)[O-])c1OC(=O)C=C(C)C (stereo not given)
active: Bacteroides clarus 0.74 | Bacteroides stercoris 0.473 | Bacteroides uniformis 0.479
inactive: Akkermansia muciniphila 1.15 | Bacteroides caccae 0.986 | Bacteroides dorei 0.801 | [1] 0.802 | [2] 0.879 | Clostridium difficile 0.989 | Collinsella aerofaciens 0.956

COc1cc(OC)nc(Sc2cccc(Cl)c2C(=O)O)n1
inactive: Akkermansia muciniphila 1.28 | Bacteroides caccae 1.01 | Bacteroides clarus 0.98 | Bacteroides dorei 0.959 | Bacteroides stercoris 0.977 | [1] 1.02 | Bacteroides uniformis 0.986 | [2] 1 | Clostridium difficile 1.01 | Collinsella aerofaciens 0.964

CCCCN(CCCC)N=O
inactive: Akkermansia muciniphila 0.985 | Bacteroides caccae 1.01 | Bacteroides clarus 1.02 | Bacteroides dorei 1.01 | Bacteroides stercoris 1 | [1] 1 | Bacteroides uniformis 1 | [2] 1.01 | Clostridium difficile 1.01 | Collinsella aerofaciens 1.03
